# Assay results from PubChem BioAssay (Tox21).
# Results filed as inconclusive are left out. Entries that show only a call come without a potency. Values without a mark were called inactive. Activity calls are given as the source filed them. Calls come from the whole dose curve; as a rule, active = well fitted cell-killing curve with a large enough effect in the repeat runs; inconclusive = weak or mixed curves, or effect the other way; inactive = flat fitted curve, though single readings scatter.
# Test: qHTS assay to identify small molecule agonists of the constitutive androstane receptor (CAR) signaling pathway - cell viability counter screen (AID 1224836); note: nearly all actives have a fitted effect of over 45% in size
# Details: HepG2-CYP2B6-hCAR viability, CellTiter-Fluor, 23 h, PK11195 added to every well; series mostly up to 92.4 µM
# Text: U.S. Tox21 Program National Center for Advancing Translational Sciences [NCATS] NIH Chemical Genomics Center [NCGC] U.S. Environmental Protection Agency [EPA] National Institutes of Environmental Health Sciences [NIEHS] National Toxicology Program [NTP] U.S. Food and Drug Administration [FDA] Tox21 Assay Overview: The constitutive androstane receptor (CAR) is a nuclear receptor which regulates multiple drug metabolizing enzymes (DMEs) and transporters. Activating CAR will generally increase the transcription and subsequent translation of CYP2B6 and CYP3A4. These two DMEs represent about 50% of the drug metabolizing potential in the body. […] Recently, there have also been studies performed indicating CARs role in energy metabolism and cancer therapy. Therefore, inducing CARs activity could have a potential effect on diabetes and cancer. Identifying environmental toxins and compounds which modulate CAR, through the use of the Tox21 10K compound collection, will be an important step in determining the toxicity and potential therapeutic effects these factors will have on the human body. To differentiate true CAR agonists from cytotoxic substances, the assay is multiplexed with a cell viability assay.
# Tox21 Assay Protocol Summary: A double-stable (hCAR and CYP2B6-2.2kb) transfected cell line, derived from human hepatoma (HepG2) cells, was utilized for the duration of the quantitative high-throughput screens. The HepG2-CYP2B6-hCAR cells were dispensed at 2500 cells/4 uL/well in 1536-well white solid bottom plates using a Multidrop Combi. After the assay plates were incubated at 37 C/5% CO2 for 4 hrs, 23 nL of compounds at 15 concentrations (from 5-48 columns) or positive control (from 1 to 4 columns) were transferred to the assay plates using a Pintool station. One uL of PK11195 (final concentration = 0.75 uM) was added, using a Flying Reagent Dispenser, inside each well. After a 23 hr incubation period at 37 C/5% CO2, 1 uL of CellTiter-Fluor reagent was added into each well of the assay plates using a Flying Reagent Dispenser. The fluorescence intensity in the plates was then measured using a ViewLux plate reader.
# Potency is the fitted concentration of half-maximal effect.
SMILES,Potency,"viability change, negative = cytotoxic"
O=C(O)CCCc1c[nH]c2ccccc12,inactive,–
COc1cc(NCc2ccc3nc(N)nc(N)c3c2C)cc(OC)c1OC,inactive,–
CCN(CC)C(=O)N1CCN(C)CC1,inactive,–
Cc1ccc(S(=O)(=O)NC(=O)NC2CCCCC2)cc1,inactive,–
c1ccc(CNc2ncnc3c2ncn3C2CCCCO2)cc1 (stereo not given),inactive,–
CNC1CCCN(c2c(F)cc3c(=O)c(C(=O)O)cn(C4CC4)c3c2OC)C1 (stereo not given),inactive,–
CCCCCCCCCCCCCOC(=O)CCSCCC(=O)OCCCCCCCCCCCCC,–,-3.39% [at 19 µM]
O=C(CCS)OCC(COC(=O)CCS)(COC(=O)CCS)COC(=O)CCS,inactive,–
Nc1c(Cl)cc(Cl)cc1[N+](=O)[O-],inactive,–
CC[C@H]1OC(=O)[C@H](C)[C@@H](O[C@H]2C[C@@](C)(OC)[C@@H](O)[C@H](C)O2)[C@H](C)[C@@H](O[C@@H]2O[C@H](C)C[C@H](N(C)C)[C@H]2O)[C@](C)(O)C[C@@H](C)C(=O)[C@H](C)[C@@H](O)[C@]1(C)O,inactive,–
CCC(=O)OCc1ccc(OC)cc1,inactive,–
CCCCCCOC(=O)CCCCC,inactive,–
CCCCC(CC)COS(=O)(=O)O (stereo not given),inactive,–
CC(C)(C(=O)c1cccnc1)c1cccnc1,inactive,–
CC(C)(O)CCc1ccccc1,inactive,–
Cc1c[nH]c2ccccc12,inactive,–
CCN(CC)CCNC(=O)c1cc(Cl)c(N)cc1OC,inactive,–
O=C(c1ccccc1)C1CCC1,inactive,–
CC(CCc1ccc(O)cc1)NCCc1ccc(O)c(O)c1 (stereo not given),inactive,–
COc1cc(NS(=O)(=O)c2ccc(N)cc2)nc(C)n1,inactive,–

SMILES,Potency,"viability change, negative = cytotoxic"
C/C(C=O)=C\c1ccccc1,inactive,–
COc1ccc(C(=O)NCc2ccc(OCCN(C)C)cc2)cc1OC,inactive,–
CCOC(=O)Oc1ccc(CCNC(=O)[C@H](CCSC)NC(C)=O)cc1OC(=O)OCC,inactive,–
CCCCCCCCCCCC(=O)OCC(O)CO (stereo not given),inactive,–
NC(=O)c1ccccc1[N+](=O)[O-],inactive,–
Cc1ccc2nc(N)[nH]c(=O)c2c1Sc1ccncc1,inactive,–
CC1CCc2nccnc21 (stereo not given),inactive,–
C=CC(=O)O,inactive,–
CCC(CO)(CO)[N+](=O)[O-],inactive,–
CCN(CC)c1ccc(C(=C2C=CC(=[N+](CC)CC)C=C2)c2ccc(S(=O)(=O)O)cc2S(=O)(=O)[O-])cc1,24.3 µM (active),–
CC[C@@H](CO)NCCN[C@@H](CC)CO,inactive,–
CN1C(CSCC(F)(F)F)Nc2cc(Cl)c(S(N)(=O)=O)cc2S1(=O)=O (stereo not given),inactive,–
CC1C(C)(C)C2=C(C(=O)CCC2)C1(C)C (stereo not given),inactive,–
COc1cc(OC)c2ccc(=O)oc2c1,inactive,–
CC(C)CC(O)CC(C)C,inactive,–
CC1CCCO1 (stereo not given),inactive,–
O=C(O)CN1C(=O)c2cccc3cccc(c23)C1=O,inactive,–
CCc1ccc(C)cc1,inactive,–
O=C(O)CCS,inactive,–
C1CCCCC1,inactive,–
